RE007 growth inh: less growth of the S. pombe RE007 Vpr strain | AID 651644 | actives 0.21% (n = 360,000) | S. pombe RE007 Vpr strain, BacTiter-Glo ATP luminescence, 24 h | Potency, µM (top dose mostly 92.2 µM), for the others: at the highest dose activity change, negative = less growth, most hits filed as inhibitors; active = well fitted falling curve with a large enough effect; inconclusive = small, poorly fitted or top-dose-only effect; inactive = no such curve, though single readings can be large or run the other way; also: potency is read from the fitted curve at half-maximal effect; % is scaled to controls: 0 for no effect and ±100 for the full control effect; nearly all actives have a fitted effect of over 50% in size
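Fission yeast RE007 carrying one integrated HIV-1 vpr copy, seeded at OD 0.01 in PMG+AL medium with 23 nL pinned compound. Grown 24 h at 30 degrees; viability read by BacTiter-Glo luminescence after 5 min.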
Tb PYK inh: T. brucei pyruvate kinase inhibition. TbPYK enzyme, Kinase-Glo Plus ATP luminescence, 45 min. actives 0.12% (n = 410,000). Potency, µM (highest dose often 76.8 µM), for the others: at the top dose activity, negative = inhibition, usual class: inhibitors. Q57TT1; also: potency is read from the fitted curve at half-maximal effect; % is scaled to controls: 0 for no effect and ±100 for the full control effect; nearly all actives have a fitted effect of over 50% in size
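Activity of T. brucei pyruvate kinase was followed by Kinase-Glo Plus luminescence after the enzyme reacted 45 min at room temperature with 130 uM ADP (final) and substrate. Test compounds were added before ADP at multiple concentrations.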
Shiga toxin inh: blocks Shiga toxin action in Vero cells | Vero cells, Shiga toxin protein synthesis inhibition reporter | inhibition, % at 38.7 µM | actives 9.2% (n = 290,000); in the data active = inhibition mostly above about 28%, no sharp cut-off; inactive = mostly below about 43%; also: 0% is about no effect
LmPK inhibitor: LmPK (Leishmania mexicana) enzyme inhibition; purified LmPK, Kinase-Glo ATP luminescence, 1 h; Potency, µM (series often up to 57.5 µM), inactives show at the highest dose activity change, negative = inhibition, usual class: inhibitors; actives 0.37% (n = 290,000); AID 1721; also: potency is read from the fitted curve at half-maximal effect; % is scaled to controls: 0 for no effect and ±100 for the full control effect
Target sequence (Q27686 whole entry, looked up): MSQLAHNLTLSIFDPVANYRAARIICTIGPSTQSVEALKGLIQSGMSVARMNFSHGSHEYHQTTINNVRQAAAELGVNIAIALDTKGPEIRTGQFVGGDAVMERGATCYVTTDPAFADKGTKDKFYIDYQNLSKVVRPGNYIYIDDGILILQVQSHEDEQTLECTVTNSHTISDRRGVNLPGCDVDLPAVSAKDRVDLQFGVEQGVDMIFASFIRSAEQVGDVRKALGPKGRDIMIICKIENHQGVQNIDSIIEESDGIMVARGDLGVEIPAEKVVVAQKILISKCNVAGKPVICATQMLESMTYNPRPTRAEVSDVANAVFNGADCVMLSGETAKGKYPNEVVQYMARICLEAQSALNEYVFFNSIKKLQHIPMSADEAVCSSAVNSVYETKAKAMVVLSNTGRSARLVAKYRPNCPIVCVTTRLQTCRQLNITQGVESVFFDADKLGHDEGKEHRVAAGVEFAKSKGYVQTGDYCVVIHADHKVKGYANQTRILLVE
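ATP generated from ADP (0.1 mM) and PEP (0.5 mM) by 0.1 nM LmPK over 1 h at room temperature (pH 7.2 imidazole buffer) was detected by coupled luciferase luminescence. Values were normalized to uninhibited and no-enzyme wells.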
Cycloheximide cs: counter-screen hit for Shiga toxin inhibitors, cycloheximide; cell reporter, cycloheximide protein synthesis inhibition counterscreen; max response, %; actives 12% (n = 300,000); in the data active = max response mostly above about 13%, no sharp cut-off; inactive = mostly below about 14%; also: read at 38.3 µM for the half of the compounds with a filed dose; 0% is about no effect
FBPA Giardia inh: blocks Giardia fructose-bisphosphate aldolase activity; Potency, µM (doses to about 59.6 µM), for inactives: top-dose activity, negative = inhibition, hits mostly inhibitors; A8B2U2; purified Giardia FBPA; AID 2451; actives 0.71% (n = 290,000); also: potency is read from the fitted curve at half-maximal effect; % is scaled to controls: 0 for no effect and ±100 for the full control effect; nearly all actives have a fitted effect of over 55% in size
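40 nM FBPA preincubated 10 min at RT with compound (up to 57.5 uM final), then substrate plus GAPDH/TPI/NAD/arsenate coupling and diaphorase/resazurin added. Fluorescence read after 20 min at RT, 525/598 nm.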
Starred values were filed as active, the others as inactive; ? = inconclusive; nt = not tested or not shown; [ ] = dose if it differs, or a comment. This is one part of a sample in which hits are shown more often than they occur. Unless noted, calls follow the shape of the dose curve; as a rule, active = well fitted curve in the direction sought with a large enough effect; inconclusive = small, poorly fitted or top-dose-only effect, or another doubt; inactive = no such curve, though single readings can be large; an effect the other way counts as inactive or inconclusive.

SMILES	RE007 growth inh	Tb PYK inh	Shiga toxin inh	LmPK inhibitor	Cycloheximide cs	FBPA Giardia inh
CCOc1ccc(Nc2nc(-c3cccc(Cl)c3)c3c(n2)-c2ccccc2OC3)cc1	nt	0%	nt	nt	nt	nt
CCc1nnc(NC(=O)Nc2ccc(Cl)cc2)s1	3%	4%	52*	-2%	25*	2%
O=C(Nc1ccc(Cl)cn1)c1cc2c(s1)-c1ccccc1OC2	-2%	5%	34	1%	16*	0%
Cc1[nH]n(-c2ccccc2)c(=O)c1N=Nc1cccc(Cl)c1	-11%	11%	15	-1%	3	?
O=C(CCNC(=O)c1ccco1)Nc1ccc(SC(F)F)cc1	-6%	13%	17	5%	15	-2%
CCN(CC(=O)Nc1ccc2c(c1)OCCO2)Cc1cc(=O)oc2c(C)c(C)ccc12	-8%	-5%	-4	1%	9.1*	-1%
CC(CCc1ccccc1)NC(=O)c1ccc(NC(=O)c2ccccc2)cc1 (stereo not given)	4%	1%	2	7%	1	0%
O=C(O)c1cccc(Nc2ncnc3sccc23)c1	-19%	-7%	41	-1%	25*	-18%
N#CC(C#N)=Cc1ccc(-c2ccccc2F)o1	16%	1%	-11	-1%	-3	4%
COc1ccc2c(c1)N(C[C@@H](C)CN(C)C)c1ccccc1S2	nt	-5%[33.2 µM]	nt	nt	nt	0%[21.7 µM]
OCCOC[C@H]1O[C@H](OCCO)[C@H](OCCO)[C@@H](OCCO)[C@@H]1OCCO (tested in a mixture with another compound)	nt	6%	nt	nt	nt	nt
Cc1cc(OCc2cc(C(=O)NCCN3CCCCC3CO)no2)cc(C)c1Cl (stereo not given)	1%	1%	-15	3%	-8	nt
C=C(C)[C@@]12OC3(c4ccccc4)O[C@@H]1[C@@H]1[C@@H]4O[C@]4(CO)[C@@H](O)[C@]4(O)C(=O)C(C)=C[C@H]4[C@@]1(O3)[C@H](C)[C@H]2OC(=O)/C=C/C=C/c1ccccc1	nt	nt	12	nt	2	-14%
COc1ccc(CCn2c(SCC(=O)Nc3cc(C)on3)nc3ccccc3c2=O)cc1OC	3%	2%	16	-1%	-4	0%
COc1ccccc1-n1c(CCn2nc(C)c(Br)c2C)n[nH]c1=S	2%	3.5µM*	-2	?	-1	-13%
COc1ccc(-n2ncc(C(=O)NCCCN3CCCCC3)c2C2CCN(C(=O)OC(C)(C)C)CC2)cc1	nt	0%[15.4 µM]	nt	nt	nt	nt
Cc1nc2ccc(C(C(F)(F)F)(C(F)(F)F)C(F)(F)F)cc2[nH]1	28µM*	3%	-10	2%	-3	-15%
O=C(Cn1cnc2c(oc3ccccc32)c1=O)c1ccccc1	-22%	-2%	53*	-2%	54*	-1%
Cc1ccc2nc(-c3ccc(NC(=O)c4ccco4)cc3)[nH]c2c1	4%	-6%	75*	-3%	39*	-15%
O=C(NNC(=O)c1cc(OCC(F)(F)F)ccc1OCC(F)(F)F)c1cccc(C(F)(F)F)c1	1%	4%	56*	0%	20*	-2%
C/C(=N\NC(=S)NCc1ccccc1)c1ccc(C#N)cc1	-19%	-3%	-5	1%	-2	-5%
O=C1N=C(N2CCOCC2)S/C1=C/c1cccs1	0%	-13%	20	-8%	25*	-1%
Cc1ccc(NC(=O)CCCc2ccccc2)nc1	1%	-5%	89*	1%	44*	2%
Cc1ccc(S(=O)(=O)N/N=C\c2cc([N+](=O)[O-])ccc2Cl)cc1	-7%	2%	-9	4%	2	-7%
Cn1c(=O)[nH]c(=O)c2c1nc([N+](=O)[O-])n2Cc1ccccc1	6%	-2%	-11	-4%	2	14µM*
SMILES	RE007 growth inh	Tb PYK inh	Shiga toxin inh	LmPK inhibitor	Cycloheximide cs	FBPA Giardia inh
CCOC(=O)c1cc(-c2cccc([N+](=O)[O-])c2)on1	0%	3%	-7	0%	2	-2%
CCOc1cc(/C=N/Nc2nc(=O)[nH]nc2C)ccc1O	-18%	-2%	71*	-12%	43*	?
Cc1ccc(C2CC(=O)n3nc(-c4ccc(F)cc4)nc3S2)cc1 (stereo not given)	nt	-1%	nt	nt	nt	nt
O=C(N/N=C/c1ccccn1)C(O)c1ccccc1 (stereo not given)	1%	3%	-16	-1%	-2	?
COc1ccc(C(=O)CCN2CCN(c3ccccc3F)CC2)cc1	11µM*	-4%	4	-1%	8	-11%
COc1ccc(-c2cc(C(=O)Nc3c(C(=O)c4ccc(C)c(F)c4)oc4ccccc34)no2)cc1	nt	0%	nt	nt	nt	nt
COCCNC(=O)[C@H](C)/C=C(\c1cccnc1)C(NC(=O)OCc1ccccc1)c1ccc(C(=O)OC)cc1 (stereo not given in full)	nt	nt	nt	nt	nt	3%
CCOc1ccc(CCNC(=O)c2ccc(CS(=O)Cc3ccc(Cl)cc3)o2)cc1 (stereo not given)	-9%	10%	16	2%	5	nt
O=C(CSc1nnc(-c2ccccn2)o1)Nc1ccccc1F	7%	-1%	74*	-9%	25*	nt
Cc1ccc(C)c(NC(=O)c2cc(=O)c3cc(C)cc(C)c3o2)c1	nt	-7%	nt	nt	nt	nt
N#Cc1cccc(NC(=O)N2CC3(CCN(C(=O)c4ccco4)CC3)C2)c1	nt	-7%	nt	nt	nt	-4%
Cc1ccc(OCC(=O)Nc2cc3nn(-c4ccccc4)nc3cc2C)cc1	nt	4%	nt	nt	nt	nt
O=S(=O)(NCc1csc(-c2cccs2)n1)c1ccccc1	17%	1%	41	-4%	6.7*	-6%
O=C(Cn1c(-c2cccs2)cc2ccccc21)NCc1ccccc1Br	nt	-2%	nt	nt	nt	nt
COCCn1c(C)cc(C(=O)CSc2ccc(NC(C)=O)cc2)c1C	9%	-8%	105*	2%	47*	6%
Cc1ccc(-n2nc(-c3ccc(N)cc3)cc2N)cc1	-6%	-1%	61*	-6%	32*	-5%
Cc1ccccc1C(=O)N/N=C/c1ccccn1	9%	5%	68*	-9%	52*	6%
Cc1ccc(Nc2nc3ccccc3n3nnnc23)cc1	-12%	-1%	71*	3%	26*	1%
CCc1ccc(NC(=O)C2CCC(CNS(=O)(=O)c3ccc4c(c3)C(C)(C)C(=O)N4C)CC2)cc1 (stereo not given)	nt	-2%	nt	nt	nt	nt
CCCN1CCc2nc(N3CCN(c4ncccn4)CC3)ncc2C1	nt	4%	nt	nt	nt	nt
Cc1ccsc1/C=N/NC(=O)c1ccc2ccccc2c1	-3%	-17%	73*	-3%	44*	-2%
Cc1nc2cc3ccccc3cc2s1	0%	2%	nt	nt	nt	nt
C/C(CCc1ccc2c(c1)OCO2)=N\NC(=O)c1ccccc1	-2%	1%	76*	0%	36*	1%
COc1ccc(OCc2cccc(C(=O)NN)c2)cc1	15%	-9%	140*	-6%	124*	-10%
COc1ccc(C(=O)OC2C[C@H]3CC[C@H](C2)N3C)cc1OC (stereo not given in full)	-9%[18.4 µM]	-3%	nt	nt	nt	nt
Cc1ccc(C(=O)N/C(N)=N/c2nc3ccccc3o2)cc1	3%	-5%	23	3%	10	17%
COc1cccc2cc(-c3nnc(Nc4ccccc4C)s3)c(=O)oc12	nt	3%	nt	nt	nt	nt
